Experimental data as given in PubChem BioAssay.
Values without a mark were called inactive. This is one part of the list. Activity calls are given as the source filed them.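 Rule for the calls, unless noted: active = average inhibition above a cutoff equal to the mean inhibition of all tested compounds plus one SD (cut at about 70% in these data); inactive = the rest.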

Legend:
[1] = target: Receptor-interacting serine/threonine-protein kinase 2 (Homo sapiens) (UniProt O43353); experiment: inhibitors of RIPK2 association with NOD2 – fluorescence, CHO cells, BLA complementation, triplicate, confirmation (AID 624370;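 active = mean inhibition across replicates above a set limit taken from the earlier primary screen, cut at about 21% in these data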;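 note: 0% = DMSO-only wells and the high end = clavulanate BLA-blocked wells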); conditions: CCF4 FRET, at 4.98 µM, stronger effect = higher value
[2] = BLA reporter readout interference – cell-based, CHO-K1 CMV-bla, CCF4 FRET, fluorescence, artefact control for NOD2-RIPK2 interaction inhibitor project, confirmation (AID 624371;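 active = mean inhibition above the low-control mean inhibition plus three low-control SD, cut at about 11% in these data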;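 note: 0% = DMSO only wells and 100% = clavulanate high control wells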); conditions: CCF4 FRET ratio, counterscreen, at 4.98 µM, stronger effect = higher value
[3] = target: Nuclear receptor coactivator 1 (Homo sapiens) (UniProt Q15788); experiment: NCOA1 GAL4-fusion reporter inhibition – cell-based, luminescence, quadruplicate, confirmation (AID 588820;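 active = mean inhibition above 46.68%, the untreated control wells mean plus 3 SD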;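 note: 0% = DMSO wells and 100% = gossypol 36 µM treated wells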); conditions: HEK293 GAL4-SRC1 luciferase reporter, at 3.6 µM, stronger effect = higher value
[4] = repression of VP16-driven luciferase reporter – cell-based, luminescence, high throughput, counter-screen for SRC1 inhibitor project (AID 588824; in the data active = inhibition above about 25%); conditions: cell-based VP16 transactivation luciferase luminescence; at 3.6 µM; stronger effect = higher value
[5] = system: transactivating tegument protein VP16 (Human herpesvirus 1); experiment: compounds suppressing VP16-driven luciferase signal – cell-based, luminescence, single concentration, counter-screen for SRC2 inhibitor project (AID 652007; in the data active = inhibition above about 36%); conditions: cell-based VP16 transactivation luciferase reporter, at 8.9 µM, stronger effect = higher value
[6] = target: Nuclear receptor coactivator 2 (Homo sapiens) (UniProt Q15596); experiment: inhibition of GAL4-SRC2 driven luciferase expression – cell-based, luminescence, HEK293, triplicate, confirmation (AID 652008;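 active = mean inhibition above 46.5%, the solvent-only control mean plus 3 SD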;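 note: 0% = DMSO-treated cells and 100% = Gossypol at 36 µM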); conditions: HEK293 GAL4-SRC2 luciferase reporter, at 8.9 µM, stronger effect = higher value
[7] = target: (Lyso)-N-acylphosphatidylethanolamine lipase (Mus musculus) (UniProt Q8VD66); experiment: mouse ABHD4 hydrolase blockers, triplicate – biochemical, fluorescence polarization, confirmation (AID 720658;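 active = mean inhibition across replicates above the hit cutoff set in the primary screen, cut at about 30% in these data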;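 note: 0% = wild-type ABHD4 with DMSO and 100% = catalytically dead S159A mutant with DMSO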); conditions: purified mABHD4, FP-Rh probe fluorescence polarization; at 8.92 µM; stronger effect = higher value
[8] = system: DAF-12 nuclear receptor (Heterodera glycines), GAL4-LBD fusion; experiment: hgDAF-12 GAL4 fusion reporter activation, retest – cell-based, luminescence, HEK293, GAL4-LBD fusion, confirmation (AID 743050;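 active = mean activation over triplicate wells above the hit cutoff derived from the earlier primary screen, cut at about 11% in these data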;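 note: 0% = DMSO low control and 100% = 2 mM sodium butyrate high control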); conditions: HEK293 GAL4-hgDAF12 luciferase reporter, agonist mode; at 6.8 µM; stronger effect = higher value; percent of butyrate response
[9] = target: Oxysterols receptor LXR-beta (Homo sapiens) (UniProt P55055); experiment: nonspecific reporter activation via LXR – cell-based, luminescence, HEK293, H. glycines campaign, counter-screen for hgDAF-12 agonist project, confirmation (AID 743051;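 active = mean activation of the triplicate above a set limit carried over from the primary screen, none filed active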); conditions: HEK293 Gal4-LXR luciferase reporter, 24 h; at 6.8 µM; stronger effect = higher value
[10] = target: Photoreceptor-specific nuclear receptor (Homo sapiens) (UniProt Q9Y5X4); experiment: retest of NR2E3-NCOR disrupting agonists – cell-based, luminescence, CHO-S two-hybrid, confirmation (AID 624378); conditions: CHO-S mammalian two-hybrid NR2E3-NCOR, luciferase luminescence; at 3.98 µM; stronger effect = higher value;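 note: 0% = DMSO in NR2E3 cells and 100% = DMSO in cells lacking NR2E3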
[11] = nonselective effects on VP16 transactivation – cell-based, luminescence, CHO-S, high throughput, counter-screen for NR2E3 agonist project, confirmation (AID 624379;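 active = mean inhibition above a cutoff equal to the average over all tested compounds plus one standard deviation, cut at about 70% in these data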;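 note: luciferase from a UAS reporter driven by GAL4-VP16 transactivation; 0% = DMSO with VP16-transfected cells and 100% = DMSO with cells lacking VP16; higher means less reporter light so more repression of VP16 activity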); conditions: CHO-S GAL4-VP16 luciferase reporter, at 3.98 µM, stronger effect = higher value
[12] = target: Galanin receptor type 2 (Homo sapiens) (UniProt O43603); experiment: blockers of human galanin receptor 2 – cell-based, confirmation (AID 866; in the data active = inhibition above about 27%;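 note: cells stimulated with galanin at about its EC80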); conditions: GALR2-expressing cells, antagonist mode, at 4 µM, stronger effect = higher value
[13] = nonspecific BLA reporter inhibition – CHO NFAT-bla cells, FRET readout, counter-screen for GALR2 antagonist project, confirmation (AID 867;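 active = inhibition above the mean inhibition across tested compounds plus 3 SD, cut at about 27% in these data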;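 note: 0% = 500 nM thapsigargin stimulated wells and 100% = unstimulated BSA only wells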); conditions: beta-lactamase FRET, thapsigargin-stimulated, at 4.2 µM, stronger effect = higher value

Sequence of Receptor-interacting serine/threonine-protein kinase 2 (Homo sapiens) (O43353 whole entry, looked up): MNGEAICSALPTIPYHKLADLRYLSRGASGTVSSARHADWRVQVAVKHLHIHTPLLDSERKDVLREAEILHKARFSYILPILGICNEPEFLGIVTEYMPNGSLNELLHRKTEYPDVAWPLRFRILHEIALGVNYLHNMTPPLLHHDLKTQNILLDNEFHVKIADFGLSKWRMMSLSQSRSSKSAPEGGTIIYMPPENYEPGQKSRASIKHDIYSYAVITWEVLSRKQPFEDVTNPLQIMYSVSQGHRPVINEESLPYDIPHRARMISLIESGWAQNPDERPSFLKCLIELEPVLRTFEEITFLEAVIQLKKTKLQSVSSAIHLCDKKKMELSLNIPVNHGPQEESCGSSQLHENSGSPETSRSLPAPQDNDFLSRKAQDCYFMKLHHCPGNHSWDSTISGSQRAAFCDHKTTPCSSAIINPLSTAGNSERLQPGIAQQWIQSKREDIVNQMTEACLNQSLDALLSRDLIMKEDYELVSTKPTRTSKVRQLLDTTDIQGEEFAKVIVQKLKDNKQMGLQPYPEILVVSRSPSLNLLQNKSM
Sequence of Photoreceptor-specific nuclear receptor (Homo sapiens) (Q9Y5X4 whole entry, looked up, the tested form may be a part): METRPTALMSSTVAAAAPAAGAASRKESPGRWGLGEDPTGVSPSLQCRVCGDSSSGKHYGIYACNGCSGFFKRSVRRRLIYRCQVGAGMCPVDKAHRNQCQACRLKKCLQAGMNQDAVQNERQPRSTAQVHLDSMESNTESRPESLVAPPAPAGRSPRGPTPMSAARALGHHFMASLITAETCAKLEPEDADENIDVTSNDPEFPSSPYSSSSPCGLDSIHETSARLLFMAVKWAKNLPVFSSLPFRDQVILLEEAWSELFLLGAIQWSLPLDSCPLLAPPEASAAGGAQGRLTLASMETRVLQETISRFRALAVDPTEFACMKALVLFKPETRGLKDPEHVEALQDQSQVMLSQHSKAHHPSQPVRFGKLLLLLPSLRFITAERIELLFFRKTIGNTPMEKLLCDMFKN
Sequence of Nuclear receptor coactivator 1 (Homo sapiens) (Q15788 whole entry, looked up, the tested form may be a part): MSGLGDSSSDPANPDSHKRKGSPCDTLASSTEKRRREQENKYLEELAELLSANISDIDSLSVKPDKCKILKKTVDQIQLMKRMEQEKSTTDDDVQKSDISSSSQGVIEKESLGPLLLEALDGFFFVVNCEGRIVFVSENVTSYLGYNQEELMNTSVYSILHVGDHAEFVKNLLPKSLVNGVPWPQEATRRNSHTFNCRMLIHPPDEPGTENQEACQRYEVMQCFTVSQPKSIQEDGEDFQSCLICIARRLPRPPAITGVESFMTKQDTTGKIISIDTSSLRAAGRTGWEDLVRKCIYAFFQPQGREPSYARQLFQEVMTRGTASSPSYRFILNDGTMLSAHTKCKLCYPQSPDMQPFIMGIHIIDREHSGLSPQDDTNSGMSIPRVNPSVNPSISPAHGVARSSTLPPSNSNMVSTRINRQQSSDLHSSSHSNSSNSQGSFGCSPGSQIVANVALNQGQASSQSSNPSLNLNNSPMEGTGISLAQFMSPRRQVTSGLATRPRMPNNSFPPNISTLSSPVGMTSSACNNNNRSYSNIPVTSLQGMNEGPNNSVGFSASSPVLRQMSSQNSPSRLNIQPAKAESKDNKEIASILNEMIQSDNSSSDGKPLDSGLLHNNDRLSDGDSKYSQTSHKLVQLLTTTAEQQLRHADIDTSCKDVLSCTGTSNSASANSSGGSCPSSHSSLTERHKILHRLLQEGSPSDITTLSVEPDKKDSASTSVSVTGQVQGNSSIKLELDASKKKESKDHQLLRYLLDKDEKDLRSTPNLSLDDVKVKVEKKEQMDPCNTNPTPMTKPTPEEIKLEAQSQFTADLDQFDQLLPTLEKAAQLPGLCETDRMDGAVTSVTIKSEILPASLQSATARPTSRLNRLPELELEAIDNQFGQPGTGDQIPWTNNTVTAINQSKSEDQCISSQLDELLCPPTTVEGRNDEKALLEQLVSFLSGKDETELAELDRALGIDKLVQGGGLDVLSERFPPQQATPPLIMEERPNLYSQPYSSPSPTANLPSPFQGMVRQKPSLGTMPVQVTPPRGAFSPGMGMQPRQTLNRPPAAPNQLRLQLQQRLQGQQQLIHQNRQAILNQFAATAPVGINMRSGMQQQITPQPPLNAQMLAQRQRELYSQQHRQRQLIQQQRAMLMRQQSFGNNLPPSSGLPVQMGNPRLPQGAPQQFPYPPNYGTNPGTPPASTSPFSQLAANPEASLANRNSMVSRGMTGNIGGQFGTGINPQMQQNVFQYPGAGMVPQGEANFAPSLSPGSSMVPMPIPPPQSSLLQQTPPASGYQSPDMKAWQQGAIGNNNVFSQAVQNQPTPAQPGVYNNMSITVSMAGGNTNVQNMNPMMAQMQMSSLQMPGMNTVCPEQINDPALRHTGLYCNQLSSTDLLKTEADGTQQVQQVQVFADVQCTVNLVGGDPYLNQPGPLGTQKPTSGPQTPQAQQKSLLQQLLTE
Sequence of (Lyso)-N-acylphosphatidylethanolamine lipase (Mus musculus) (Q8VD66 whole entry, looked up, the tested form may be a part): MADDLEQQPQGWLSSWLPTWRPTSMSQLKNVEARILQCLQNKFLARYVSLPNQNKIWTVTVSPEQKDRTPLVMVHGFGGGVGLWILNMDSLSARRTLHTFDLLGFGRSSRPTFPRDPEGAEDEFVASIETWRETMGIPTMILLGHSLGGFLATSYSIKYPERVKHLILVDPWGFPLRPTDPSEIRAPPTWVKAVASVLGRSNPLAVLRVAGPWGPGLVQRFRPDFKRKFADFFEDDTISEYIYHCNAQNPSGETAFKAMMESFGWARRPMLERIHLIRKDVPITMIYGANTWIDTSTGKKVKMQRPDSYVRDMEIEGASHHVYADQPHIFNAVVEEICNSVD
Sequence of Oxysterols receptor LXR-beta (Homo sapiens) (P55055 whole entry, looked up, the tested form may be a part): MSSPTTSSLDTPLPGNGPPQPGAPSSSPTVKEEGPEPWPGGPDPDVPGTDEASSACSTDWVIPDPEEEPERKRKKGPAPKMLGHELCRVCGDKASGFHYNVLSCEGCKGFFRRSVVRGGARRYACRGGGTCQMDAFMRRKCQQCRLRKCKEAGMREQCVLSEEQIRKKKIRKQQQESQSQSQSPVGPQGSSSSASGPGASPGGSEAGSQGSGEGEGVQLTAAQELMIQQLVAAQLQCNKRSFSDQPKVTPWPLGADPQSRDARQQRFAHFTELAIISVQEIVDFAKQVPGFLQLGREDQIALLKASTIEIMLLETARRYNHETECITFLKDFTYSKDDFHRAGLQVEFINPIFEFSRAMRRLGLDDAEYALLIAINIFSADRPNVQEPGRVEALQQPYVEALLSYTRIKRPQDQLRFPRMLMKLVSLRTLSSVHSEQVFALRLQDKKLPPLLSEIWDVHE
Sequence of Galanin receptor type 2 (Homo sapiens) (O43603 whole entry, looked up): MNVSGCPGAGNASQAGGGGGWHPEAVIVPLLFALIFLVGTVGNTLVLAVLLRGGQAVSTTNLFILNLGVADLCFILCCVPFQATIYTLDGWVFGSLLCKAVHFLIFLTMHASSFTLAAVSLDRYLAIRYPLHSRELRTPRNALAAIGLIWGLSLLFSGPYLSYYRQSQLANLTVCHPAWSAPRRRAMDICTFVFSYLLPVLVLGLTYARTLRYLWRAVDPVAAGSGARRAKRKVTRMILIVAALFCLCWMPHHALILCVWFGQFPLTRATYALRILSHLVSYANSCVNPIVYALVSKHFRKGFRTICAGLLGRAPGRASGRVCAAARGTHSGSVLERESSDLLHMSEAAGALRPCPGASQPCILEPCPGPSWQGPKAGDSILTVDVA
Sequence of Nuclear receptor coactivator 2 (Homo sapiens) (Q15596 whole entry, looked up, the tested form may be a part): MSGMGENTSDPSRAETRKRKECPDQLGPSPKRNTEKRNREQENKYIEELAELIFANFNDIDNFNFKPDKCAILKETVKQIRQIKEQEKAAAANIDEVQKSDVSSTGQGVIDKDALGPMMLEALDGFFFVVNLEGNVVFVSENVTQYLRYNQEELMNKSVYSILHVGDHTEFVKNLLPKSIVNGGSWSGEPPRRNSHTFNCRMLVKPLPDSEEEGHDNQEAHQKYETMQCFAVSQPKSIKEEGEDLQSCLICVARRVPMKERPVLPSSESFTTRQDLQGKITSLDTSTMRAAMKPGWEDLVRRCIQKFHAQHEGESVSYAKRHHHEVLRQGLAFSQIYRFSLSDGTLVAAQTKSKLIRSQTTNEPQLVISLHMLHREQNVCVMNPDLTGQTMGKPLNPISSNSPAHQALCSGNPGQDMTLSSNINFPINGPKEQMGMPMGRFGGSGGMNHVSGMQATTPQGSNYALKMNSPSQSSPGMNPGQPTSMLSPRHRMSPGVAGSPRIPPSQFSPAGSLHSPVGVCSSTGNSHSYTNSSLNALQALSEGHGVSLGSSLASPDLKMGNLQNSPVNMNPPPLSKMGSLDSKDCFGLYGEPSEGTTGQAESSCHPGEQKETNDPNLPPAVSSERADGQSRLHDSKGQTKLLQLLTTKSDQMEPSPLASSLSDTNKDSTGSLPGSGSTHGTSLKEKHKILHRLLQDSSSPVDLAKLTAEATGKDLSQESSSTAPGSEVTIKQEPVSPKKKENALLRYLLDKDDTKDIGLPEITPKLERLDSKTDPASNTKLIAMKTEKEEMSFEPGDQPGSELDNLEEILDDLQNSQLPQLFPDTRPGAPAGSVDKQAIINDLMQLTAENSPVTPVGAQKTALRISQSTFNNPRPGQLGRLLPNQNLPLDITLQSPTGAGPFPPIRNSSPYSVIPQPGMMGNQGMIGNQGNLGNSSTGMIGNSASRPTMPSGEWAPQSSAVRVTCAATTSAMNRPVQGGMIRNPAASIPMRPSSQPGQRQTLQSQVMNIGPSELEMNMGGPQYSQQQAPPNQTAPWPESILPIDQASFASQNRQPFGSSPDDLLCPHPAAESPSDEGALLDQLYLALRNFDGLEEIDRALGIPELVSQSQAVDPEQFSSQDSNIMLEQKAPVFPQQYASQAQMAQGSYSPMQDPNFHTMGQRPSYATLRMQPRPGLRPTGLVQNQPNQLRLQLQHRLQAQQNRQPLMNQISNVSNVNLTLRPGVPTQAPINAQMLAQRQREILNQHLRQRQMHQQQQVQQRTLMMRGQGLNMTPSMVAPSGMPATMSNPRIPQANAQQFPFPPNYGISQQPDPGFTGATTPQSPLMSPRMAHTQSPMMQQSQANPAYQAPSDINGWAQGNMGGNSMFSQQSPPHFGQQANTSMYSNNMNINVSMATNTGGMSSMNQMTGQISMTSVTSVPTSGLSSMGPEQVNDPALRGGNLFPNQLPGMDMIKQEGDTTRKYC

With `O=[N+]([O-])/C=C/c1ccc2c(ccn2Cc2ccccc2)c1` the inhibition [1] was 83.3% (active) and the inhibition [2] was 7.27%.

Work on `CCn1c(Oc2cccc(Br)c2)nc2c1c(=O)n(C)c(=O)n2C` yielded an inhibition [3] of 15.8%, an inhibition [4] of 12.3% and an inhibition [5] of -33.4%. It also gave an inhibition [6] of 10.2%.

With `Cc1ccc(NC(=O)Cn2sc3ccccc3c2=O)cc1` the inhibition [1] was 33.2% (active) and the inhibition [2] was 3.75%.

`O=C(O)c1ccc2c(c1)C(=O)N(c1ccc(/C=C/C(=O)c3ccccc3)cc1)C2=O` showed an inhibition [1] of 5.5%, an inhibition [2] of 0.39% and an inhibition [7] of 0.6%. The activation [8] was 1.47% and the activation [9] was 0.05%.

Compound `CCOC(=O)CC1(NC(=O)c2cc(COc3cncc(Cl)c3)on2)CCCCC1` has an inhibition [10] of 20.2% and an inhibition [11] of 44.2%.

For `CN(C)C(=S)N=c1ssc(=S)n1Cc1ccco1`, the inhibition [10] was -16.6% and the inhibition [11] was -46.1%.

Work on `CCCc1cc(=O)[nH]c(SCC(=O)Nc2sc3c(c2C#N)CCCC3)n1` yielded an inhibition [10] of 15.4% and an inhibition [11] of 41.8%.

For `COc1cc(NS(=O)(=O)c2ccc3ccccc3c2)c2ncccc2c1`, the inhibition [1] was 35.7% (active), the inhibition [2] was 18.9% (active) and the inhibition [10] was -24.6%. For the same compound, the inhibition [11] was 31.6%.

In the case of `COc1ccc(S(=O)(=O)N2CCN(C(C)C(=O)Nc3ccc(C(C)C)cc3)CC2)cc1` (stereo not drawn), the inhibition [10] is reported as -2.85% and the inhibition [11] is reported as -0.89%.

Compound `c1ccc(C2c3[nH]c4ccccc4c3CCN2Cc2cccn2-c2cccnc2)nc1` (stereo not drawn) has an inhibition [10] of -1.67% and an inhibition [11] of -5.76%.

With `CCC1(C)Cc2c(sc3[nH]c(=S)n(Cc4ccccc4)c(=O)c23)CO1` (stereo not drawn) the inhibition [10] was 70.9% (active) and the inhibition [11] was 34.4%.

`CCCOc1ccccc1C1CC(=O)Nc2cc3c(cc21)OCO3` (stereo not drawn) gave an inhibition [10] of 28.9% and an inhibition [11] of 26.1%.

In the case of `COc1cccc(CNS(=O)(=O)c2ccc3c(c2)CC(C)N3C(=O)C2CCC2)c1` (stereo not drawn), the inhibition [10] is reported as 73.3% (active) and the inhibition [11] is reported as 58.5%.

In the case of `N#Cc1c(-c2ccccc2)nc(SCc2cccc(C(F)(F)F)c2)[nH]c1=O`, the inhibition [10] is reported as 43.6% and the inhibition [11] is reported as 30.9%.

In the case of `c1ccc(C(=NNc2nc3ccccc3s2)c2ccccn2)cc1`, the inhibition [10] is reported as 22.6% and the inhibition [11] is reported as 11.6%.

`Cc1nc(-c2ccc(F)cc2)c(CC(=O)Nc2cc(S(=O)(=O)N3CCCCC3)ccc2C)s1` showed an inhibition [10] of 56.8% and an inhibition [11] of -7.22%.

With `Cc1cccc(NS(=O)(=O)c2ccc(-c3cnc(C4CC4)o3)cc2)c1` the inhibition [10] was 53.5% and the inhibition [11] was 37.9%.

`CNC(=O)c1sc(Nc2ccc(OCc3ccccc3)cc2)nc1C` showed an inhibition [10] of 37.7% and an inhibition [11] of 30%.

With `COc1ccc(S(=O)(=O)NCCCCOc2ccc(Cl)cc2)cc1` the inhibition [10] was 97.5% (active) and the inhibition [11] was 86.5% (active).

For `O[C@H]1C[C@H](c2ccc(Cl)cc2)N(Cc2cccs2)C[C@@H]1n1cc(C2CC2)nn1`, the inhibition [1] was -0.97% and the inhibition [2] was 0.34%.

`COc1ccc(C(=O)NNC(=S)NC(=O)c2ccccc2[N+](=O)[O-])cc1` gave an inhibition [10] of 3.63% and an inhibition [11] of -6.68%.

In the case of `Cc1ccc(S(=O)(=O)N2[C@@H](c3ccc(Br)cc3)C(C(=O)O)=C[C@H]2CC2CCCC2)cc1`, the inhibition [10] is reported as 26.2% and the inhibition [11] is reported as 26.5%.

`O=C(CSc1nc(Nc2ccccc2)nc(N2CCOCC2)n1)Nc1cc(Cl)ccc1O` gave an inhibition [10] of 31.7% and an inhibition [11] of 20.4%.

`CC1CCCCN1S(=O)(=O)c1ccc(C(=O)Nc2nnc(-c3cccs3)o2)cc1` (stereo not drawn) gave an inhibition [10] of 49.5% and an inhibition [11] of 32%.

For `CCC(C)N1C(=O)S/C(=C/c2ccc(Sc3nc4ccccc4[nH]3)o2)C1=O` (stereo not drawn), the inhibition [10] was 85.7% (active) and the inhibition [11] was 69.8%.

For `CN(Cc1cn(Cc2ccc(C(F)(F)F)cc2)nn1)C1CN(Cc2cn(Cc3ccc(C(F)(F)F)cc3)nn2)S(=O)(=O)C1` (stereo not drawn), the inhibition [10] was 86.8% (active) and the inhibition [11] was 63.3%.

With `COc1ccc(CNS(=O)(=O)c2ccc(-c3cnc(C4CC4)o3)cc2)cc1` the inhibition [10] was 48.2% and the inhibition [11] was 55.8%.

In the case of `S=C(NN=Cc1ccccn1)Nc1ccccn1`, the inhibition [10] is reported as 79.5% (active) and the inhibition [11] is reported as 14.3%.

With `Cc1cccc(NC(=O)c2ccc(COc3ccccc3[N+](=O)[O-])o2)n1` the inhibition [10] was 10% and the inhibition [11] was 26.1%.

`Cc1ccc(NS(=O)(=O)c2ccc(-c3coc(C)n3)cc2)c(C)c1` gave an inhibition [10] of 57.5% and an inhibition [11] of 46.7%.

With `Clc1ccc(-n2nnnc2-c2cnc(-c3ccccn3)nc2-c2cccs2)cc1` the inhibition [10] was 24.1% and the inhibition [11] was -8.49%.

For `COCCNc1nc(-n2nc(C)cc2C)nc2sc3c(c12)CCCC3`, the inhibition [10] was -8.21% and the inhibition [11] was -32%.

For `N#Cc1cccc(NC(=O)COC(=O)c2ccccc2C(=O)c2ccc(Cl)c([N+](=O)[O-])c2)c1`, the inhibition [12] was 63.2% (active), the inhibition [13] was 37.4% (active) and the inhibition [1] was 56.2% (active). The inhibition [2] was 11.9% (active).

With `S=C(NCC1CCCO1)N1CCN(c2ccc(Cl)c(Cl)c2)CC1` (stereo not drawn) the inhibition [10] was 89.2% (active) and the inhibition [11] was 73.3% (active).

Compound `CCC(C)C(N=C1NS(=O)(=O)c2ccccc21)C(=O)N1CCC(C)CC1` (stereo not drawn) has an inhibition [10] of 41% and an inhibition [11] of -4.13%.

In the case of `COc1ccc(CNS(=O)(=O)c2ccc(NC(=O)N3CCCCC3)cc2)cc1`, the inhibition [10] is reported as 55.3% and the inhibition [11] is reported as 52.4%.

With `CC(=O)c1c(C)[nH]c(C(=O)COC(=O)c2cccc(S(=O)(=O)N(C)c3ccccc3)c2)c1C` the inhibition [10] was 23.8% and the inhibition [11] was 73.4% (active).
